# Reference: PubChem BioAssay (Tox21)
# Records with an inconclusive call do not appear. A call without a number means that no potency is given here. The source made the active and inactive calls. Unless noted, calls follow the shape of the full dose curve.
# How the values were obtained:
# [1] = Nuclear factor erythroid 2-related factor 2/antioxidant responsive element (Nrf2/ARE) small molecule agonists: qHTS cell viability counter screen in human keratinocytes (AID 1919968; active = well fitted cell-killing curve with a large enough effect in the repeat runs; also: nearly all actives have a fitted effect of over 55% in size)
# In short: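 HaCaT ARE reporter line, 1,500 cells/well; 5 h settle, 37 C/5% CO2; cpd in DMSO pinned; 23 h exposure; CellTiter-Fluor, 1 h; fluorescence.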
# [2] = Nuclear factor erythroid 2-related factor 2/antioxidant responsive element (Nrf2/ARE) small molecule agonists: luciferase reporter gene qHTS assay in human keratinocytes (AID 1919969); also: nearly all actives have a fitted effect of over 35% in size; also: potency is read from the fitted curve at half-maximal effect
# [3] = target: Gonadotropin-releasing hormone receptor (Homo sapiens) (UniProt P30968); assay: Human gonadotropin-releasing hormone receptor (GnRHR) small molecule agonists, calcium flux assay in GnRHR-HEK293 cells (AID 1920063); also: nearly all actives have a fitted effect of over 35% in size
# In short: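 GnRHR-HEK293, 1500 cells/well, 18 h 37 C/5% CO2; Ca dye 1 h 37 C; cpd pinned (DMSO), agonist mode; kinetic FL 480/540, 3 min, 1 s reads; 15 conc, n=3.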
# [4] = G protein-coupled receptor (GPCR) small molecule agonists, calcium flux assay: HEK293 wild type cell line counter screen (AID 1920065)
# In short: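 Kinetic fluorescence at Ex/Em 480/540, recorded every second over 3 min, served as the read-out after compound addition. Each compound was tested at 15 concentrations in triplicate on cells pre-loaded with calcium dye for 1 h.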
# [5] = p53 small molecule agonists, cell-based qHTS assay with human liver microsomes (AID 1963577)
# In short: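 Fluorescence of the beta-lactamase reporter in p53RE-bla cells, detected with LiveBLAzer substrate (2 h, room temperature, dark), served as the read-out after 16 h compound exposure at 37 C with human liver microsomes and NADPH, each 0.5 mg/mL final.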
# [6] = p53 small molecule agonists, cell-based qHTS assay with rat liver microsomes (AID 1963578)
# In short: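 Cells carrying a p53 response element–beta-lactamase reporter were plated and rested 5 h, then dosed with compound in DMSO plus rat liver microsomes and NADPH, each at 0.5 mg/mL final. After 16 h at 37 C, LiveBLAzer substrate was added for 2 h.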
# [7] = p53 small molecule agonists, cell-based qHTS assay with human liver microsomes: qHTS cell viability counter screen (AID 1963579); also: nearly all actives have a fitted effect of over 45% in size; also: potency is read from the fitted curve at half-maximal effect
# In short: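 Cytotoxicity counter screen: p53RE-bla, 4,000 cells/well; 5 h settle, 37 C/5% CO2; cpd + HLM 0.5 mg/mL + NADPH 0.5 mg/mL (final); 16 h, 37 C; CellTiter-Glo, 30 min RT, luminescence.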
# [8] = p53 small molecule agonists, cell-based qHTS assay with rat liver microsomes: qHTS cell viability counter screen (AID 1963580); also: nearly all actives have a fitted effect of over 45% in size; also: potency is read from the fitted curve at half-maximal effect
# In short: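 Intracellular ATP, by CellTiter-Glo luminescence, defines viability. HCT-116 p53RE-bla cells, 4,000 per well, were compound-treated in the presence of rat liver microsomes and NADPH for 16 h at 37 C.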
# [9] = p53 small molecule agonists, cell-based qHTS assay: qHTS cell viability counter screen (AID 1963581); also: nearly all actives have a fitted effect of over 45% in size
# In short: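 HCT-116 p53RE-bla cells, 4,000/well, plated 5 h before compound pin transfer; 16 h at 37 C; bla substrate 2 h RT; then CellTiter-Glo, 30 min RT, luminescence.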
# [10] = p53 small molecule agonists, cell-based qHTS assay (AID 1963582; active = well fitted activation curve with a large enough effect in the signal ratio in the repeat runs, not every such curve was filed as active; the % refers to the signal ratio)
# In short: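 Reporter line: p53RE-bla. Pre-incubation 5 h, 37 C, 5% CO2; compound (DMSO, pin tool) 16 h, 37 C; B/G FRET substrate 2 h RT; fluorescence intensity read.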
# [11] = target: 5-hydroxytryptamine receptor 2A (Homo sapiens) (UniProt P28223); assay: 5-hydroxytryptamine receptor 2A (HTR2A) small molecule antagonists, cell-based qHTS assay (AID 1963586); also: nearly all actives have a fitted effect of over 45% in size
# In short: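 Antagonist-mode intracellular calcium assay: DOI (4 nM) added after 5 min compound pre-incubation at room temperature to dye-loaded HTR2A-CHO cells. Fluorescence followed for 3 min, sampled every second.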
# [12] = target: 5-hydroxytryptamine receptor 2A (Homo sapiens) (UniProt P28223); assay: 5-hydroxytryptamine receptor 2A (HTR2A) small molecule agonists, cell-based qHTS assay (AID 1963587); also: nearly all actives have a fitted effect of over 30% in size
# In short: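 Kinetic calcium-flux fluorescence (2 min, 1 sec intervals) after compound addition in agonist mode. HTR2A-CHO cells were cultured 18 h, then dye-loaded 1 h at 37 C.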
# [13] = target: Muscarinic acetylcholine receptor M1 (Homo sapiens) (UniProt P11229); assay: Cholinergic receptor muscarinic 1 (CHRM1) small molecule antagonists, cell-based qHTS assay (AID 1963588); also: nearly all actives have a fitted effect of over 40% in size
# In short: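 CHRM1-CHO calcium-flux assay, antagonist mode. Cells were seeded 18 h, dye-loaded 1 h at 37 C and given compound for 5 min at RT, then acetylcholine was added at 50nM. FDSS fluorescence was read 3 min; 15 concentrations, three runs.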
# [14] = target: Muscarinic acetylcholine receptor M1 (Homo sapiens) (UniProt P11229); assay: Cholinergic receptor muscarinic 1 (CHRM1) small molecule agonists, cell-based qHTS assay (AID 1963589); also: nearly all actives have a fitted effect of over 35% in size
# In short: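 Human M1 in stable CHO line; 18 h plating, 1 h dye load 37 C; cpd added (agonist mode); Ca2+ fluorescence kinetic read, 1 s intervals; 15 conc, 3 runs.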
# [15] = cAMP Responsive Elements (CRE) small molecule antagonists, cell-based qHTS assay (AID 1963591; active = well fitted inhibition curve with a large enough effect in the signal ratio in the repeat runs, not every such curve was filed as active; the % refers to the signal ratio)
# In short: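 Beta-lactamase reporter read by FRET substrate (LiveBLAzer B/G) after 2 h at room temperature. CRE-bla HEK293T cells had received compound plus 0.25 uM (final) NKH477 for 3 h at 37 °C.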
# [16] = target: Beta-2 adrenergic receptor (Homo sapiens) (UniProt P07550); assay: Adrenergic beta2 receptor (ADRB2) small molecule antagonists, cell-based qHTS assay (AID 1963592); also: series mostly up to about 92 µM; nearly all actives have a fitted effect of over 50% in size
# In short: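 Cells (CHO, stable ADRB2 overexpression) incubated 18-20hr at 37C; compounds added from DMSO; agonist mix (1nM isoproterenol, 100uM IBMX, 25uM Ro-20-1724) added; 0.5hr RT; d2-cAMP and anti-cAMP-cryptate added; 1hr RT; 665/615 nm read.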
# [17] = target: Beta-2 adrenergic receptor (Homo sapiens) (UniProt P07550); assay: Adrenergic beta2 receptor (ADRB2) small molecule agonists, cell-based qHTS assay (AID 1963593);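 also: CHO cells stably overexpressing human ADRB2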
# In short: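 CHO cells stably over-expressing ADRB2 were plated overnight at 37C, then dosed with compounds plus a stimulation mix containing 100uM IBMX and 25uM Ro-20-1724 for 0.5hr at room temperature. cAMP was measured by HTRF competition, 1hr.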
# [18] = target: D(2) dopamine receptor (Homo sapiens) (UniProt P14416); assay: Dopamine D2 receptor (DRD2) small molecule agonists, cell-based qHTS assay (AID 1963594); also: nearly all actives have a fitted effect of over 35% in size
# In short: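 cAMP accumulation in DRD2-HEK293 cells measured by HTRF after 1 h detection; compounds added 10 min before NKH477 (200nM […]) forskolin-analogue stimulation, 30 min at room temperature, with Ro20-1724 present at 0.1 mM final.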
# [19] = target: D(2) dopamine receptor (Homo sapiens) (UniProt P14416); assay: Dopamine D2 receptor (DRD2) small molecule antagonists, cell-based qHTS assay (AID 1963595; active = well fitted inhibition curve with a large enough effect in the signal ratio in the repeat runs, with a control signal flat; the % refers to the signal ratio)
# In short: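 HEK293 cells stably expressing DRD2 were preincubated with 0.1 mM Ro20-1724, then with compound for 10 min at room temperature. Cells were stimulated with 200 nM NKH477 plus 12 nM quinpirole for 30 min, and cAMP was read by HTRF.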
# [20] = cAMP Responsive Elements (CRE) small molecule agonists, cell-based qHTS assay (AID 1963590)
# In short: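 HEK 293T CRE-bla, 2,000 cells/well, 18 h preincubation 37 C/5% CO2; cpds (DMSO) pinned, 3 h; LiveBLAzer B/G FRET substrate, 2 h RT.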
# Chain of Beta-2 adrenergic receptor (Homo sapiens) (P07550 whole entry, looked up): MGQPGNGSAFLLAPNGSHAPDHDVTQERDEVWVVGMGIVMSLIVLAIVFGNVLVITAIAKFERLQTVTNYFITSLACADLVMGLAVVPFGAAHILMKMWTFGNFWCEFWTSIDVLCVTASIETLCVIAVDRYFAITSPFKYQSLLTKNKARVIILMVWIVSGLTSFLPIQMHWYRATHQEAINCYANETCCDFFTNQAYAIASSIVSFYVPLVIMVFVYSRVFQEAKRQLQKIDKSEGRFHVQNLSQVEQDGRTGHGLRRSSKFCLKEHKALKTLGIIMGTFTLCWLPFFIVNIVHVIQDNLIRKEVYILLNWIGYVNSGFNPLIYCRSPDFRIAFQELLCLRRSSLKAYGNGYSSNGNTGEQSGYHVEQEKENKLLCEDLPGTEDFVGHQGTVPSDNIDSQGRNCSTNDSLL
# Chain of D(2) dopamine receptor (Homo sapiens) (P14416 whole entry, looked up): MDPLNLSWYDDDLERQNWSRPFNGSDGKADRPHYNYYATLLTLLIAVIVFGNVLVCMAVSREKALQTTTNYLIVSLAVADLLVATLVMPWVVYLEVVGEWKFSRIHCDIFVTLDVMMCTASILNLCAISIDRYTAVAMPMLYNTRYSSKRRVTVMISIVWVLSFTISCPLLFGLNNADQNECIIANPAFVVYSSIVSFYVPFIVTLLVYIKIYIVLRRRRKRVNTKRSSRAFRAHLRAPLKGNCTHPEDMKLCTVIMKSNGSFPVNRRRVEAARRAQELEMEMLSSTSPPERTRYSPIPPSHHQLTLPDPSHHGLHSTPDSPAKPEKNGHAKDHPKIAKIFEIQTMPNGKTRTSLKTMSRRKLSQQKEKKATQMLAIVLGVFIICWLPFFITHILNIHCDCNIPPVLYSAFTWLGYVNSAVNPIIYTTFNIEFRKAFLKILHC
# Chain of Gonadotropin-releasing hormone receptor (Homo sapiens) (P30968 whole entry, looked up): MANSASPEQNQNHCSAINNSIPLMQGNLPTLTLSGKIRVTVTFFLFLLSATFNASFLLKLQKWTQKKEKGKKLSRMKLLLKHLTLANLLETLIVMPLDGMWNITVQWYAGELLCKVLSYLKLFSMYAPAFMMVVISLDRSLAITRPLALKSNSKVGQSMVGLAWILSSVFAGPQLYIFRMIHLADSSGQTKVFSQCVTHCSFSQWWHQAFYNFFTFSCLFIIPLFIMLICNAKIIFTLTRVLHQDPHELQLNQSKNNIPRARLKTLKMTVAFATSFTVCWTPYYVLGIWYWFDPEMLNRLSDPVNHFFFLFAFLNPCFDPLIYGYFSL
# Chain of 5-hydroxytryptamine receptor 2A (Homo sapiens) (P28223 whole entry, looked up): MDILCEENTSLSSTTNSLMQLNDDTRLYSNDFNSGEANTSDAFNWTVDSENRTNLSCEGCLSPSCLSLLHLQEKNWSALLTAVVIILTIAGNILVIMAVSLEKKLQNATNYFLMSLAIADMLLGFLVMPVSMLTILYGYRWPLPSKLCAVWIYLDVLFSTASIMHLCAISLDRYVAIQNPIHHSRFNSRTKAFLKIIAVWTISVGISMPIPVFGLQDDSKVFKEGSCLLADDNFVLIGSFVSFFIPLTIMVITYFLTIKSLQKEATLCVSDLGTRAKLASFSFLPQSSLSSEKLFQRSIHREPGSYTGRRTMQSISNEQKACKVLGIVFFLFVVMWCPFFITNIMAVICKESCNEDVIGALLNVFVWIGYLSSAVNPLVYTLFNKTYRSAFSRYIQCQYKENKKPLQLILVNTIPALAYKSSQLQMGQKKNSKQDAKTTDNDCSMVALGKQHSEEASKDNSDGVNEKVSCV
# Chain of Muscarinic acetylcholine receptor M1 (Homo sapiens) (P11229 whole entry, looked up): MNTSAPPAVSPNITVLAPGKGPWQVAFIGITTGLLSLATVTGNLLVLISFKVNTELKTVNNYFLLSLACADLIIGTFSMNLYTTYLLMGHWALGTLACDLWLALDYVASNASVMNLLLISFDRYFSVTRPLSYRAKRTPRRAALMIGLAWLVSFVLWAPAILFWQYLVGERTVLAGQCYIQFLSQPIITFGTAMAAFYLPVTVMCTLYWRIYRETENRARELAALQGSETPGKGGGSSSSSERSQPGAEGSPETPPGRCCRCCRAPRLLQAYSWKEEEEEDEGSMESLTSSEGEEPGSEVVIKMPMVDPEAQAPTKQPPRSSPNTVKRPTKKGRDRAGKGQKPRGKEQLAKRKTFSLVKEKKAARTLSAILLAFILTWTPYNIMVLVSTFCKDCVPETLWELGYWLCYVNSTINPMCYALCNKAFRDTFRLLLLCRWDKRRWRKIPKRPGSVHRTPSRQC
SMILES,Potency [1],Potency [2],Potency [3],Potency [4],Potency [5],Potency [6],Potency [7],Potency [8],Potency [9],Potency [10],Potency [11],Potency [12],Potency [13],Potency [14],Potency [15],Potency [16],Potency [17],Potency [18],Potency [19],Potency [20]
C(/C=C/C=C/Nc1ccccc1)=Nc1ccccc1,inactive,inactive,inactive,inactive,inactive,inactive,inactive,inactive,inactive,inactive,inactive,inactive,inactive,inactive,inactive,inactive,inactive,inactive,inactive,
CO[Si](CCCNCCC[Si](OC)(OC)OC)(OC)OC,inactive,inactive,inactive,inactive,inactive,inactive,inactive,inactive,inactive,inactive,inactive,inactive,inactive,inactive,inactive,inactive,inactive,inactive,inactive,
N#CCc1cccc(C(F)(F)F)c1,inactive,68.6 µM (active),inactive,inactive,inactive,inactive,40.8 µM (active),45.8 µM (active),inactive,inactive,inactive,inactive,inactive,inactive,inactive,inactive,inactive,,inactive,
CC(=O)CCC(C)C,inactive,inactive,inactive,inactive,inactive,inactive,inactive,inactive,inactive,,inactive,inactive,inactive,inactive,inactive,inactive,,inactive,inactive,inactive
C=C[Si](OC(=C)C)(OC(=C)C)OC(=C)C,inactive,inactive,inactive,inactive,inactive,inactive,inactive,inactive,inactive,inactive,inactive,inactive,inactive,inactive,inactive,inactive,,inactive,inactive,inactive
c1c[nH]cn1,inactive,inactive,inactive,inactive,inactive,inactive,inactive,inactive,inactive,inactive,,inactive,inactive,,inactive,inactive,,inactive,inactive,inactive
